High-throughput results from PubChem.
TEAD-YAP block: TEAD-YAP interaction inhibition; 640,000 tested, 1.4% active; HEK-TIYL cells, TEAD-Gal4/YAP UAS-luciferase luminescence; inhibition, % at 9.12 µM; in the data active = inhibition above about 32%;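 note: 0% = median of test compound wells and 100% = reference inhibitor wells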
FBW7 act: human FBW7 E3 ligase activation, primary screen | Q969H0 | AlphaScreen FBW7–phospho-cyclin E peptide binding, activator screen | normalized activity (activation), % at 26.1 µM | 650,000 tested, 0.13% active | AID 1259310; in the data active = normalized activity above about 1.9%;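 note: purified mutant Fbw7 with reduced substrate affinity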
GPR151 ag: activators of human GPR151; Q8TDV0; PathHunter beta-arrestin GPR151 cells, luminescence; activation, % at 11.2 µM; 650,000 tested, 1% active; in the data active = activation above about 4.9%;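 note: 0% = median of compound wells and 100% = cells with positive control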
MITF primary: inhibitors of human MITF; inhibition, % at 2.6 µM; AID 1259374; AlphaScreen MITF homodimerization, bead proximity signal; 650,000 tested, 0.91% active; O75030; in the data active = inhibition above about 50%;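 note: 0% = vehicle wells with protein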
Target sequence (O75030 whole entry, looked up): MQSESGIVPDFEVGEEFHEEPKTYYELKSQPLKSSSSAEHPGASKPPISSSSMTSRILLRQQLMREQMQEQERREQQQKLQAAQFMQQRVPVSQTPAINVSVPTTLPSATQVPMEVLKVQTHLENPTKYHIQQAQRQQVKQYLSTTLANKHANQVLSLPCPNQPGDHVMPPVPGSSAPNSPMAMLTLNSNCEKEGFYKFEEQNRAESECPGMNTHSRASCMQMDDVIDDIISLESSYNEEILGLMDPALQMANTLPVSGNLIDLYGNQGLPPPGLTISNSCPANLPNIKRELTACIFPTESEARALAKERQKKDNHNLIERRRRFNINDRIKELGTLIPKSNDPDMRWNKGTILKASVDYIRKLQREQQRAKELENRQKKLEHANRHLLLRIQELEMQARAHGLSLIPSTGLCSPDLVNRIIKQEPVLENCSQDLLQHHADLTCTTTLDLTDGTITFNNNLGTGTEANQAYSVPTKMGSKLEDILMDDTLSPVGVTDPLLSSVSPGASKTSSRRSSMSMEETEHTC
The depositor's hits bear a star. The list is not random: actives were taken first. Their share in the collection is about 3.5%.

SMILES	TEAD-YAP block	FBW7 act	GPR151 ag	MITF primary
O=C(COc1ccc(Cl)cc1Br)Nc1nccs1	88.7*	0.0	-7.8	-2.1
O=C(NCC1CCCO1)c1ccc2c(=O)n(Cc3ccco3)c(SCC(=O)N3CCN(c4ccccc4)CC3)nc2c1 (configuration not stated)	34.9*	-0.1	-0.1	-1.5
CCOC(=O)C(N)CSC1CC(=O)N(c2ccc(OC)cc2)C1=O (configuration not stated)	-9.1	-0.1	-0.2	3.2
c1cc2[nH]snc2c2nc(C3CC3)nc12	37.9*	0.2	-1.3	17.6
COc1ccc(CCN2CC34C=CC(O3)C(C(=O)NCc3cccnc3)C4C2=O)cc1OC (configuration not stated)	-6.8	0.1	0.5	11.6
COc1ccccc1C(NC(C)=O)c1ccc2cccnc2c1O (configuration not stated)	33.2*	-1.8	-1.8	57.0*
CCn1c(C2COc3ccc(OC)cc3C2)nc2cc(F)c(-c3ccnc4[nH]ccc34)cc21 (configuration not stated)	-1.0	-0.1	1.4	57.7*
COc1ccc(C(=O)NCCSc2c[nH]c3ccccc23)cc1	3.5	0.5	1.8	-15.1
COc1ccc(N2CCN(C(=O)CSc3nc4ccccc4[nH]3)CC2)cc1	-5.4	-0.1	-1.2	1.3
CN(C)Cc1cc2ccc(Cl)cc2n(Cc2ccccn2)c1=O	-4.6	-0.1	1.7	-12.7
Cc1noc(C)c1COC(=O)c1ccc(OCc2c(C)noc2C)cc1	2.0	0.1	0.6	5.6
COC(=O)Cc1ccc(NC(=O)c2ccc(C(C)(C)C)cc2)cc1	70.8*	0.3	1.5	-10.9
CCOCCOC(=O)C1=C(C)NC2=C(C(=O)CC(c3cccs3)C2)C1c1cccs1 (configuration not stated)	14.0	0.1	-0.9	-4.5
Cc1c(C)n(CC(O)CNc2ccccc2)c2ccccc12 (configuration not stated)	-0.1	0.3	2.5	58.8*
Cc1ccc(Oc2ccc(S(=O)(=O)N3CCOCC3)cc2C(N)=O)c(-n2nc3ccccc3n2)c1	40.5*	0.1	-0.1	0.3
COc1ccc(-c2ccc(C(C)=O)cc2)cc1	-79.5	0.1	-0.3	-1.6
O=C(CCN1CCc2ccccc21)c1ccc2c(c1)OCCO2	45.1*	0.1	0.9	5.0
CC(Nc1cc(N2CCN(C(=O)c3ccco3)CC2)ccc1[N+](=O)[O-])C12CC3CC(CC(C3)C1)C2 (configuration not stated)	43.2*	-0.1	1.1	-13.6
COc1cc2nc(Nc3nc4ccccc4n3C)nc(NCc3cccc(C(F)(F)F)c3)c2cc1OC	38.8*	-0.2	1.6	4.3
FC(F)(F)c1ccc(Cn2cnc3c(NCc4nc5ccccc5[nH]4)nc(Nc4ccc(C(F)(F)F)cc4)nc32)cc1	-0.1	0.2	2.0	9.3
COc1ccc(CCNc2nc(-c3cccc(N)c3)ncc2C)cc1	44.4*	-0.1	0.1	0.8
CCc1ccc(C(=O)Nc2ccc(Br)cn2)cc1	38.1*	0.2	-3.9	10.7
Nc1nc(Nc2ccc(N3CCOCC3)cc2)cc(Nc2cnccn2)n1	61.0*	-0.1	-1.3	-22.7
CC(C)NS(=O)(=O)c1ccc(Cc2ccc(S(=O)(=O)NC(C)C)cc2)cc1	34.6*	0.1	0.7	5.2
OC1CCN(Cc2cccc(F)c2)CC1	1.3	-0.2	0.0	28.1
SMILES	TEAD-YAP block	FBW7 act	GPR151 ag	MITF primary
CC(=O)Nc1ccc(NC(=O)CN2CCN(C)CC2)cc1	-23.9	0.5	-0.8	1.7
CCC(C)(C)NC(=O)C(OC(=O)c1ccco1)c1ccc(C)cc1 (configuration not stated)	-3.0	1.9*	-0.3	7.6
CCOc1cccc(/C=N/NC(=O)c2cc(-c3ccco3)[nH]n2)c1O	38.9*	-0.5	2.1	28.6
Nn1cnnc1SCC(=O)Nc1ccccc1F	-1.7	0.3	-0.6	0.2
C=C1OC(=O)OC1(C)CC/C=C(\C)CCC=C(C)C (configuration not stated)	-14.9	0.4	-0.1	-7.0
CCOC(=O)CSC1=C(C#N)C(c2ccc(C)o2)CC(=O)N1 (configuration not stated)	59.9*	0.0	1.0	6.1
CCc1ccc(-c2nc3cc(N)ccc3o2)cc1	65.4*	0.1	-6.5	14.6
Nc1nc(F)cc(NCCO)n1	5.6	0.3	-1.4	4.8
CCOC(=O)Cn1cc(C(=O)OC)c2ccccc21	-1.9	2.3*	2.9	13.7
CCn1nc(CN)c2ccccc2c1=O	43.0*	0.2	0.6	0.4
Brc1ccc2ncnc(NCCc3ccccc3)c2c1	64.4*	0.3	0.5	8.7
O=C(Cn1c(=O)oc2cc(Cl)ccc21)NCCc1ccccc1Cl	2.3	0.0	0.2	0.6
Cc1cccc(CNCCC2CCC(=O)N2Cc2cc(F)ccc2C)c1 (configuration not stated)	6.0	1.1	-0.5	3.5
Cc1cccc(C(=O)O/N=C(\N)c2ccccn2)c1	82.1*	0.1	-8.0	13.0
COc1ccc(-n2nc(C(=O)NCC(=O)NCCN(C)CCc3ccccn3)c3ccccc3c2=O)cc1Cl	33.5*	0.0	0.5	-5.1
COc1ccc(CN2CCN(S(=O)(=O)c3ccccc3[N+](=O)[O-])CC2)cc1	3.7	-0.1	-0.1	37.8
COc1cc2nc(Oc3ccccc3)nc(NCc3cccc(C(F)(F)F)c3)c2cc1OC	47.4*	-0.1	2.2	-1.7
Cc1cnc(NCc2ccc3c(c2)OCO3)nc1Nc1ccc(N2CCOCC2)cc1	42.2*	0.1	-0.6	16.1
CC1(C)Cc2c(sc(NC(=O)c3ccccc3)c2C(N)=S)CO1	-63.8	-0.1	-0.8	-4.0
NS(=O)(=O)c1ccc(CCNC(=O)C(=O)Nc2ccc(F)cc2F)cc1	-15.2	0.9	-0.5	19.1
Cc1ccccc1NC(=O)NC1(C(F)(F)F)Oc2ccc(Cl)cc2O1 (configuration not stated)	4.2	0.0	-0.1	28.7
O=C(COc1ccc(CO)cc1Br)Nc1ccccc1	54.6*	-0.1	-2.1	-7.1
Cc1ccc(NC(=O)CCC(=O)N/N=C/c2ccc(Br)cc2)cc1	9.6	0.0	-0.2	12.9
CCN1/C(=C/c2ccc3ccccc3[n+]2CC)Sc2ccc(OC)cc21	90.0*	-0.1	1.2	17.5
Cc1ccc2nc(-c3ccc(OC(=O)c4ccc(Br)o4)cc3)sc2c1	65.0*	0.1	0.9	8.3
SMILES	TEAD-YAP block	FBW7 act	GPR151 ag	MITF primary
C=C1C(=O)[C@]23[C@H](O)[C@H]1CC[C@H]2[C@@]12CO[C@]3(O)[C@H](O)[C@@H]1C(C)(C)CC[C@@H]2O	10.1	-0.1	3.8	5.5
CC1CN(C(=O)CCC(=O)NC2CCCC2)c2cc(Cl)ccc2O1 (configuration not stated)	-4.1	0.0	-0.1	-2.7
CN1CCN(C(=O)c2ccc(-c3nc4ccc(C(=O)NCCO)cc4s3)cc2)CC1	3.1	-0.1	4.9	3.2
N/C(=N\c1nc(=O)c2ccccc2s1)NC(=O)Nc1ccc(F)cc1	-4.9	-0.1	0.2	-11.9
NS(=O)(=O)c1ccc(N=Nc2ccc(O)c3ncccc23)cc1	24.5	-0.6	-0.5	80.2*
Cc1ccccc1N=c1scc(-c2ccc3c(c2)NC(=O)CO3)n1Cc1ccco1	48.0*	-0.1	0.1	0.0
